Data: PubChem BioAssay (NCATS)
Several values for one entry are separate records, joined by “and”; a condition that tells them apart may be missing. Equal entries are not always repeated. Inconclusive results are not listed. Entries that show only a call come without a potency. Activity calls are given as the source filed them. The call rests on the fitted dose curve; in most records, active means well fitted inhibition curve with a large enough effect; inconclusive means small, poorly fitted or top-dose-only effect; inactive means no such curve, though single readings can be large or run the other way.

Experiment: qHTS for Inhibitors of the Aldehyde Dehydrogenase Family (ALDH1A2, ALDH1A3, ALDH2, ALDH3A1) (AID 2061307); further: nearly all actives have a fitted effect of over 50% in size; on potency: test system not described further here
Details: ALDH inhibition qHTS; series mostly up to 50.3 µM
Potency means the concentration at half of the fitted maximal effect.

SMILES	Potency
O=C(Nc1ncccc1O)c1ccc(S(=O)(=O)Nc2ccccc2)cc1	inactive
Cc1noc(C)c1-c1cncc(C(=O)NCc2cccnc2)c1	inactive
Cc1cccc(NC(=O)CSCC(=O)Nc2ccc(F)cc2)c1	inactive
COc1ccc(C(=O)c2c(C)n(CC(=O)O)c3cc(OC)ccc23)cc1	inactive
COc1ccc(CCNC(=O)c2ccc3nnc(-c4ccc([S+](C)(=O)[O-])cc4)n3c2)cc1	inactive
O=C(c1cnc(N2CCCCC2)c2ccccc12)N1CCN(c2ccc(Cl)cc2)CC1	inactive
NC(=O)Cc1ccc(Nc2ncnc3c2cnn3-c2ccccc2)cc1	inactive
COc1ccc(-n2ccc(C(=O)NC(C)(C)C)n2)cc1	inactive
O=C(O)c1csc(-n2[nH]c(-c3ccc(F)c(Cc4ccccc4)c3)cc2=O)n1	22.5 µM (active)
CCOc1ccc(NCC(=O)Nc2ccc(Cl)cc2C)cc1	2.25 µM (active) and 7.94 µM (active)
O=C(Nc1cccnc1)c1nccs1	inactive
Cc1cc(=O)n2[nH]c(NC(=O)c3ccccc3)nc2n1	inactive
COc1ccc(OC)c(-n2c3c(cc(-c4nnn(-c5ccc(Cl)cc5)n4)c2=O)C(=O)CC(C)(C)C3)c1	5.04 µM (active)
COc1ccc(C(N)=O)cc1NC(=O)c1ccn(-c2ccc(F)cc2)n1	inactive
O=C1CN(S(=O)(=O)c2cccc(C(=O)Nc3ccc(OC(F)(F)F)cc3)c2)CCN1	inactive
COc1cccc(-c2nc(CNc3cccc(C(C)=O)c3)cs2)c1	10 µM (active)
CCOc1ccc(NC(=O)CSCC(=O)Nc2ccc(C)cc2)cc1	inactive
